The campaign covered roughly 330,000 compounds. About 540 (0.16%) were called active. The sample holds actives, similar compounds and a random draw of the others, so the mix is not that of the screen. A number with no mark means an inactive call.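 The calls were made as follows: active = activation factor of the enzyme at least 2-fold when tested at 20 µM; inactive = the rest.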

The target in this assay is Intestinal-type alkaline phosphatase (Homo sapiens) (UniProt P09923). Description: enzymatic activation of intestinal alkaline phosphatase – biochemical, luminescence, uHTS, primary screen (AID 2524). The note with it: purified human IAP, CDP-Star luminescence, 30 min; at 10 µM; stronger effect = higher value; 1 = vehicle-only enzyme, 0 = enzyme-free background.
Sequence of Intestinal-type alkaline phosphatase (Homo sapiens) (P09923 whole entry, looked up): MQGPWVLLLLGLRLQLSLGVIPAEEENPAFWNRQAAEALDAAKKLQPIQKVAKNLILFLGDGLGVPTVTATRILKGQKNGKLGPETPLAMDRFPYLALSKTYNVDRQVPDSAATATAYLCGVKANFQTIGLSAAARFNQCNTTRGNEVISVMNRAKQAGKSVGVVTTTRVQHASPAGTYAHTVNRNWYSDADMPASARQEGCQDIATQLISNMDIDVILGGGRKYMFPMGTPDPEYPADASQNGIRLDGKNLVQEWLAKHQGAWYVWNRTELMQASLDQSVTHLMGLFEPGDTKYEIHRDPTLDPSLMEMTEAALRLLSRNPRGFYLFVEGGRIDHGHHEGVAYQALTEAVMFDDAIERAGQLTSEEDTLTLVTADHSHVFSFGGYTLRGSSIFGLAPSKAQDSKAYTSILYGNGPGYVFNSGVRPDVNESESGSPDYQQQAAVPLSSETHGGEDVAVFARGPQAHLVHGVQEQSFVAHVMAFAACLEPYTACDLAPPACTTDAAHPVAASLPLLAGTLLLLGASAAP
As to `COc1ccc(CCC(C)N2CCc3ccccc3C2)cc1` (stereo not given), the activation factor was 0.983. The value for `O=C(NNC(=S)Nc1ccccc1)c1cccc(S(=O)(=O)N2CCOCC2)c1` was 2.01 (active); that for `CN(C)NC(=O)c1csnc1-c1c(Cl)cccc1Cl` was 1.14. The value for `CC(C)(C)NC(=O)C(=O)NCc1ccncc1` was 1.09; that for `NS(=O)(=O)c1cccc(NC(=O)COC(=O)c2cc([N+](=O)[O-])ccc2N2CCCC2)c1` was 0.907; that for `COc1ccc(/C=N/NC(=O)c2ccncc2)cc1CN1CCCc2ccccc21` was 1.06. Consider `O=C(NNC(=S)NCc1ccccc1)c1ccc(OC(F)F)cc1`, for which the activation factor was 0.898.

Turning to `CCC(C(=O)OCC(=O)Nc1ccc(C(=O)Nc2ccc(OC)cc2)cc1)c1ccccc1` (stereo not given), the activation factor was 1.08. For `O=C(COC(=O)c1ccccc1F)Nc1cc(S(=O)(=O)N2CCOCC2)ccc1N1CCCC1`, the activation factor was 1.03. The result for `O=C(O)CSCc1ccc(C(=O)O)o1` reads 0.943. For `Cc1cn(C2C=CC(CO)O2)c(=O)[nH]c1=O` (stereo not given), the activation factor was 0.925. As to `Cc1ccc(OCC(=O)NNC(=S)NCc2ccccc2)cc1`, the activation factor was 1.08.

`O=C(OCC1O[C@@H](OC(=O)c2cc(O)c(O)c(O)c2)[C@@H](OC(=O)c2cc(O)c(O)c(O)c2)[C@@H](OC(=O)c2cc(O)c(O)c(O)c2)[C@@H]1OC(=O)c1cc(O)c(O)c(O)c1)c1cc(O)c(O)c(O)c1` (stereo not given in full): the activation factor is 3.98 (active). As to `FC(F)(F)c1ccc(-n2cn[nH]c2=S)cc1`, the activation factor is 1.1. For the molecule `CN(C)C(CNC(=O)c1cccc(C#N)c1)c1ccco1` (stereo not given), the activation factor was 0.873.

Turning to `CN(C)c1cccc(C(=O)N2CCC(n3nccc3NC(=O)C3CCOC3)CC2)c1` (stereo not given), the activation factor is 1.28. `CCn1nc(NC(=O)c2ccco2)c2cc3ccc(C)cc3nc21`: the activation factor was 1.16. As to `COc1ccc(CN2CCC(n3nccc3NC(=O)CCCc3ccccc3)CC2)cc1C`, the activation factor was 3.92 (active). In the case of `Oc1ccc(-c2cccc(-c3ccc(O)cc3)c2)cc1`, the activation factor was 1.01.

In the case of `Cc1cccc(NC(=O)CSc2nnc(CCCCCNC(=O)OC(C)(C)C)o2)c1C`, the activation factor was 0.854. As to `COC(=O)[C@]1(CC(C)C)N[C@H](c2ccc(SC3CCCCC3)cc2)[C@@H]2C(=O)N(C)C(=O)[C@@H]21`, the activation factor is 0.874.

For `CC(C)NC(=O)NCCCCCCS(C)=O` (stereo not given), the activation factor is 1.08. `COc1ccc(N2C(=O)NC(NS(=O)(=O)c3ccc(Cl)cc3)(C(F)(F)F)C2=O)cc1` (stereo not given): the activation factor is 0.861. The result for `O=C(Nc1ccc(N2CCOCC2)cc1)c1cccc(S(=O)(=O)N2CCOCC2)c1` reads 1.08; that for `CC(C)Oc1ccc(CCC(=O)NNC(=S)NCc2ccccc2)cc1`, 2.01 (active).

The values are drawn from PubChem BioAssay AID2524 (Sanford-Burnham Center for Chemical Genomics, 2010).
